Source: PubChem BioAssay
HCMV antiviral = human cytomegalovirus inhibition; activity change, negative = inhibition, % at 57.5 µM; AID 1259415; actives 4.5% (n = 410,000); HFF cells, HCMV-luciferase reporter, 72 h; stronger effect = lower value; in the data active = activity change below about -60%; inconclusive = no clear call, values can overlap the other calls; inactive = above about -39%
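Cell-based, HFFs, 1000 cells/well, 16 h 37C; cpds in DMSO + HCMV-luc, MOI 1 PFU/cell; 72 h 37C; OneGlo luminescence after 5 min RT; norm. to buffer vs Salinomycin 10uM.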
MARV entry inh = inhibitors of Marburg virus binding or cell entry; Marburg virus pseudotyped entry inhibition, cell reporter; Potency, µM (doses to about 37.8 µM), most hits filed as inhibitors; actives 1.8% (n = 300,000); AID 540276; calls by dose curve; tested in HEK293 cells
HCV inh = blocks hepatitis C virus; Huh7.5.1 HCVcc-Cre infection, luciferase reporter, 44 h; Potency, µM (doses to about 41.8 µM), usual class: inhibitors; actives 3.4% (n = 340,000); AID 651820; active = well fitted inhibition curve with a large enough effect; inconclusive = small, poorly fitted or top-dose-only effect, or another doubt; inactive = no such curve, though single readings can be large or run the other way
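Infectious HCVcc-Cre (~0.5 moi) was added to cells just after compound, with cells seeded 4 h earlier at 1,000 per well. Luciferase activity after 44 h culture reported infection; substrate was incubated 15 min at room temperature before reading.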
FMDV antiviral = foot and mouth disease virus antiviral activity; FMDV antiviral cell-based qHTS; Potency, µM (titrated, usually from 57.9 µM), actives largely listed as inhibitors; actives 1.2% (n = 410,000); AID 1159524; calls by dose curve; tested in HEK293T cells; note: read-out not given here; nearly all actives have a fitted effect of over 45% in size
Lassa entry inh = blocks Lassa virus binding to or entry into cells; Lassa virus pseudotype entry inhibition, cell reporter; actives 1.2% (n = 300,000); Potency, µM (highest dose often 37.9 µM), most hits filed as inhibitors; calls by dose curve; tested in HEK293 cells; note: nearly all actives have a fitted effect of over 50% in size
Each line names hits and unclear results; the compound was inactive in the other large screens; ! = a repeat was not active. Rows were chosen to be rich in hits. Some 7.9% of all compounds tested hit in one or more screens of this group.

CN(CC(=O)Nc1ccc(F)c(F)c1F)C(=O)c1cc(-c2ccncc2)nc2ccccc12	MARV entry inh inconclusive, HCV inh inconclusive
NC(=O)CCC(=O)N1CCCC(C(=O)c2ccc(C(F)(F)F)cc2)C1 (stereo unspecified)	none (no result: MARV entry inh, Lassa entry inh)
CSCCC(c1nc2ccccc2[nH]1)n1c(-c2cc(C(F)(F)F)cc(C(F)(F)F)c2)nc2ccccc21 (stereo unspecified)	FMDV antiviral inconclusive (no result: MARV entry inh, HCV inh, Lassa entry inh)
Cc1ccc(S(=O)(=O)c2cc3c(=O)n4ccccc4nc3n(C3CCCCC3)c2=N)cc1	HCV inh 13µM, FMDV antiviral inconclusive
CCCCCCCN(C(=O)CCl)c1ccccc1C	HCMV antiviral -83, HCV inh inconclusive, FMDV antiviral inconclusive
COC(=O)Nc1nnc(-c2ccncc2)s1	Lassa entry inh inconclusive
CCOC(=O)c1c(-c2ccccc2)csc1NC(=O)CSc1nc(C)cc(C)n1	HCMV antiviral -81.9, MARV entry inh inconclusive, HCV inh inconclusive, FMDV antiviral inconclusive, Lassa entry inh inconclusive
O=C(CSC1=NNC(c2ccccn2)S1)Nc1ccc(C(F)(F)F)cc1 (stereo unspecified)	HCMV antiviral -74.7, MARV entry inh inconclusive, Lassa entry inh inconclusive
CN(CCOc1ccc(Cl)cc1)c1ccc(S(=O)(=O)N2CCCCC2)cn1	MARV entry inh inconclusive, HCV inh 14.1µM, Lassa entry inh inconclusive
CCC1CN(CCNC(=O)c2cccc(N3CCCC3=O)c2)Cc2cc(OC)ccc2O1 (stereo unspecified)	none (no result: HCMV antiviral, MARV entry inh, HCV inh, Lassa entry inh)
Cc1ccccc1C(=O)N1CCN(c2ccc(NC(=O)c3ccc4c(c3)OCO4)cc2)CC1	MARV entry inh inconclusive, HCV inh inconclusive, FMDV antiviral 13µM, Lassa entry inh inconclusive
COc1ccc(CCNC(=O)c2cc(C(=O)c3cc(Cl)ccc3O)cn(CCc3ccc(OC)cc3)c2=O)cc1	MARV entry inh inconclusive, HCV inh inconclusive, Lassa entry inh inconclusive
CCC(Oc1ccc2c(=O)c(-c3ccccc3OC)coc2c1)C(=O)OCc1ccccc1 (stereo unspecified)	MARV entry inh inconclusive, HCV inh inconclusive, FMDV antiviral 20µM
Cc1[nH]cnc1C(=O)N/N=C/c1ccc([N+](=O)[O-])s1	HCMV antiviral -90.4, MARV entry inh inconclusive, HCV inh inconclusive
CC(C)(C)NC(=O)C(c1ccc(F)cc1)N(Cc1ccco1)C(=O)CCC(=O)Nc1nccs1 (stereo unspecified)	MARV entry inh inconclusive, Lassa entry inh inconclusive
CCc1ccc(NC(=O)CSc2nc3ccccc3c(=O)n2CCCC(=O)NCCCN2CCOCC2)cc1	MARV entry inh inconclusive, HCV inh 11.2µM, Lassa entry inh inconclusive
CSc1ccc(COC(=O)c2cc([N+](=O)[O-])ccc2N2CCOCC2)cc1	HCMV antiviral -83, MARV entry inh inconclusive, HCV inh inconclusive, Lassa entry inh inconclusive
COc1ccc(-c2nn(-c3ccccc3)cc2/C=N/Nc2ccc3ccccc3n2)cc1OC	MARV entry inh inconclusive, HCV inh 10µM, FMDV antiviral inconclusive, Lassa entry inh inconclusive
Cc1ccc2nc(-c3cccc(-c4cccc(Cl)c4)c3)c(NCc3ccccc3)n2c1	FMDV antiviral 35µM (no result: MARV entry inh, Lassa entry inh)
CCCN(CCC)CCNC(=O)c1cc2c(-c3ccc(Cl)cc3)nn(C)c2s1	HCMV antiviral inconclusive, MARV entry inh 4µM, HCV inh 8.9µM, FMDV antiviral inconclusive
COc1cc2c(cc1NC(=O)c1ccncc1)oc1ccccc12	HCV inh inconclusive (no result: HCMV antiviral)
COc1ccccc1CNC(=O)CSC1=NCCS1	HCMV antiviral -61.3
Cc1ccc(Cc2nc3ccccc3nc2SCC(=O)Nc2ccc3c(c2)OCO3)cc1	HCMV antiviral -66 (no result: MARV entry inh, HCV inh)
CCOc1ccc(-c2nc(N)ncc2Oc2ccccc2Br)c(O)c1	MARV entry inh inconclusive, HCV inh inconclusive, FMDV antiviral inconclusive
COc1cccc(CNC(=O)c2cc3c(-c4ccccc4F)nn(C)c3s2)c1	FMDV antiviral inconclusive, Lassa entry inh inconclusive (no result: HCV inh)
COc1cccc(-c2ccc(NC(=O)C3CCCN(Cc4cnn(C(C)C)c4)C3)cc2)c1 (stereo unspecified)	HCMV antiviral -108, MARV entry inh inconclusive, HCV inh 11µM, FMDV antiviral inconclusive, Lassa entry inh inconclusive
O=C(Nc1cc(C(F)(F)F)ccc1N1CCCCC1)c1cccc([N+](=O)[O-])c1	HCMV antiviral -77, HCV inh inconclusive
O=C(Cc1n[nH]c(=O)c2ccccc12)OCC(=O)c1ccccc1	none (no result: MARV entry inh, Lassa entry inh)
COc1ccc(NC(=O)N(C)C[C@H]2OCCCC[C@@H](C)Oc3ccc(N(C)C)cc3C(=O)N([C@H](C)CO)C[C@@H]2C)cc1	none (no result: MARV entry inh, HCV inh, Lassa entry inh)
Cc1ccc(C)c(C(=O)N2CCC(C3(c4ccccn4)NC(=O)N(CC4CCCO4)C3=O)CC2)c1 (stereo unspecified)	none (no result: HCMV antiviral, MARV entry inh, HCV inh, Lassa entry inh)
COc1ccc([C@@H]2[C@@H](C(=O)N3CCCC3)CC(=O)N2C(=O)c2ccccc2)cc1	none (no result: MARV entry inh, HCV inh, FMDV antiviral, Lassa entry inh)
COc1ccc(-c2noc(N3CCN(c4ccc(C)cc4)C(C)C3)n2)cc1OC (stereo unspecified)	FMDV antiviral inconclusive (no result: MARV entry inh, HCV inh)
CCOc1ccccc1C(=O)NCCN1CCC(n2c(=O)[nH]c3ccccc32)CC1	none (no result: MARV entry inh, HCV inh, Lassa entry inh)
COc1ccccc1C(=O)c1cc2ccc(O)cc2oc1=O	HCMV antiviral -62 (no result: MARV entry inh, Lassa entry inh)
Cc1ccc(OCCn2cc(C(=O)O)c3ccccc32)cc1	none
Cc1noc(C)c1COc1cccc(C(=O)NCCc2c[nH]c3ccccc23)c1	MARV entry inh inconclusive, HCV inh inconclusive, Lassa entry inh 10µM
CC(Oc1ccc(Br)cc1)C(=O)Nc1nc(-c2ccccn2)cs1 (stereo unspecified)	HCMV antiviral -87.5, MARV entry inh inconclusive, HCV inh 11.2µM, FMDV antiviral 39.8µM, Lassa entry inh inconclusive
CCN(CC)S(=O)(=O)c1ccc2oc(C(=O)NCC3COc4ccccc4O3)c(C)c2c1 (stereo unspecified)	MARV entry inh inconclusive, HCV inh 10µM, FMDV antiviral inconclusive, Lassa entry inh 23µM
COc1cc(/C=C/C(=O)c2ccc3c(c2)OCO3)cc(Cl)c1O	HCMV antiviral -62.3, MARV entry inh inconclusive
CCOC(=O)[C@]12Cc3cc(OC)ccc3[C@H]1N(Cc1ccccc1)C(=O)c1ccccc12	HCV inh inconclusive (no result: MARV entry inh, Lassa entry inh)
C/C(=N\NC(=O)c1ccc(NS(=O)(=O)c2cccs2)cc1)c1ccc(C(C)(C)C)cc1	MARV entry inh inconclusive, HCV inh 7.08µM, Lassa entry inh inconclusive
CC(=O)N1CCN(Cc2nc3cc([N+](=O)[O-])ccc3n2C)CC1	none (no result: MARV entry inh, Lassa entry inh)
O=C(c1ccccc1)N1CCN(C(=O)C2CC2)CC1	none
CC(=O)N(C(C)=O)c1ncnc2c1c(-c1ccc(Cl)cc1)nn2C(C)(C)C	HCMV antiviral inconclusive, MARV entry inh inconclusive, HCV inh inconclusive, FMDV antiviral inconclusive, Lassa entry inh 15.8µM
CCCc1nc2ccccc2n1CCc1ccccc1	HCMV antiviral -73.6, MARV entry inh inconclusive, Lassa entry inh inconclusive
CN(C)c1ccc(N/C=C/C(=O)c2ccco2)cc1	MARV entry inh 3.7µM, Lassa entry inh inconclusive
C=CCC[C@H](Cc1ccc(F)cc1)C(=O)OC[C@@H](Cc1c[nH]c2ccccc12)NC(=O)[C@H](CC=C)CC(=O)N(CCO)Cc1ccccc1	HCV inh inconclusive, FMDV antiviral 39.8µM (no result: MARV entry inh, Lassa entry inh)
COc1ccc(-c2c[n+]3c(n2-c2ccccc2)SCC3)cc1	HCMV antiviral -79.7, MARV entry inh inconclusive, HCV inh inconclusive, Lassa entry inh inconclusive
C[C@H]1COC(=O)[C@@H](Cc2ccc(F)cc2)C/C=C\C[C@@H](CC(=O)NCCO)C(=O)N1	HCV inh 3.55µM (no result: MARV entry inh, Lassa entry inh)
CCOc1ccc(NC(=O)C2CCCN(S(=O)(=O)c3c(C)noc3/C=C/N(C)C)C2)cc1 (stereo unspecified)	MARV entry inh inconclusive (no result: HCV inh)
